This note sets out measurements from PubChem BioAssay (NCATS).

Experiment [1] concerns the target Cytochrome P450 3A4 (Homo sapiens) (UniProt P08684). The experiment is described as follows: qHTS Assay for Inhibitors and Substrates of Cytochrome P450 3A4 (AID 884). For activity change, negative = inhibition: % is set by controls: 0 for no effect and ±100 for the full control effect. Note: nearly all actives have a fitted effect of over 50% in size. Note: potency is the fitted concentration of half-maximal effect. In a few lines: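 Luminescent readout of luciferin produced by CYP3A4 (20 nM) dealkylation of Luciferin-PPXE, 25 uM (its KM). NADPH-driven reaction ran 60 min at RT after 10 min compound preincubation; data scaled to 57 uM ketoconazole as 100% inhibition.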

Experiment [2] is described as follows: qHTS Assay for Lipid Storage Modulators (AID 1519; calls by dose curve; for activity change, negative = inhibition: % is set by controls: 0 for no effect and ±100 for the full control effect). The following applies: Drosophila S3 cells, BODIPY lipid droplet/cell ratio, laser cytometry, cells loaded with oleic acid; for activity change, negative = inhibition: at 57.5 µM (top of the series). The method in brief:
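Cells seeded at 5,000 per well were treated with compounds over a concentration series and loaded with oleic acid (400 uM, as added). Lipid droplet fluorescence (488 nm excitation, 500-530 nm channel) was read by laser-scanning cytometry and normalized to 20 uM Triacsin C.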
Background: In qHTS, concentration-response curves come from the screen itself.

Experiment [3] has as its target Ubiquitin carboxyl-terminal hydrolase 1 (Homo sapiens) (UniProt O94782). The experiment is described as follows: Inhibitors of USP1/UAF1: Pilot qHTS (AID 504865).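 Note: rhodamine fluorescence freed from ubiquitin-rhodamine substrate followed over time; top concentration of the series differs between compounds; % is set by controls: 0 for no effect and ±100 for the full control effect; nearly all actives have a fitted effect of over 35% in size.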 In a few lines:
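In 50mM HEPES pH 7.8 containing 0.5mM EDTA, 1mM TCEP, 0.1 mg/ml BSA and 0.01% Tween-20, 1nM USP1/UAF1 is exposed to compound for 15 min, then Ub-Rho (150nM final) is added and fluorescence is read over time.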

The target of experiment [4] is DNA dC->dU-editing enzyme APOBEC-3G (Homo sapiens) (UniProt Q9HC16). The experiment is described as follows: qHTS for inhibitors of Vif-A3G interactions: Validation (AID 588379). Note: 0% is about no effect. In a few lines: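 Yellow fluorescence (Ex 488, Em 500-530) of Vif-coexpressing HeLa A3G-eYFP cells, scanned by Acumen cytometer, reports blocked A3G degradation. Cells plated at 700/well overnight at 37 deg C before compound addition, then a further overnight compound incubation at 37 deg C.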
Sequence of DNA dC->dU-editing enzyme APOBEC-3G (Homo sapiens) (Q9HC16 whole entry, looked up): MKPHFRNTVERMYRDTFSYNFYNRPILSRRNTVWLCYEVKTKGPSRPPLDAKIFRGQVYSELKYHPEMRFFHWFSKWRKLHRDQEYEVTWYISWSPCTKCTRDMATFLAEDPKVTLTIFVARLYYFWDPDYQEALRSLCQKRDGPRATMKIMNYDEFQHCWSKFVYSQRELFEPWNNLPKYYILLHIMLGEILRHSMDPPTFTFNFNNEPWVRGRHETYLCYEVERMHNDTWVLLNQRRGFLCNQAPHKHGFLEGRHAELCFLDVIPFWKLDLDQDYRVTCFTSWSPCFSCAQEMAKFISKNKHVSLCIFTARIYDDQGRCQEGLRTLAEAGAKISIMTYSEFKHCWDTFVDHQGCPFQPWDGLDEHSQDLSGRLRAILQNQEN

The target in experiment [5] is Cytochrome P450 3A4 (Homo sapiens) (UniProt P08684). The experiment is described as follows: qHTS Assay for Activators of Cytochrome P450 3A4 (AID 885). Note: nearly all actives have a fitted effect of over 65% in size. In a few lines: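 Activators are scored by enhanced luminescence from CYP3A4 conversion of luciferin-PPXE (25uM, equal to KM) to luciferin, after 60 min at RT with an NADPH-regenerating system.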
Sequence of Cytochrome P450 3A4 (Homo sapiens) (P08684 whole entry, looked up): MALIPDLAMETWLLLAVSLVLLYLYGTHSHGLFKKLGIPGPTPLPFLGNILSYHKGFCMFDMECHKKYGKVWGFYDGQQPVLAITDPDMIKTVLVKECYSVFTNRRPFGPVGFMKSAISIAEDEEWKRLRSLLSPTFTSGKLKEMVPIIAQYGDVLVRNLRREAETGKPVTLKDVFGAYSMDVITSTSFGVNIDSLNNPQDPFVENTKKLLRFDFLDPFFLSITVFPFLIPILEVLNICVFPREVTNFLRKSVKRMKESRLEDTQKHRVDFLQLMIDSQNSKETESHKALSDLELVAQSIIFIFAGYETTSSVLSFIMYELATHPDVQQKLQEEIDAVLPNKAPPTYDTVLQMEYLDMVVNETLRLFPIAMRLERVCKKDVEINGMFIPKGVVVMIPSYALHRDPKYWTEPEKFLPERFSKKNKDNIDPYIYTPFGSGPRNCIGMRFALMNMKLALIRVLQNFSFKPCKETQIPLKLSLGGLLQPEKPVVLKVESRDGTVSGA
Experiment [6] is described as follows: Confirmation and Secondary Assay for Modulators of Hemoglobin Beta Chain Splicing at IVS2 654 locus (AID 910).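 Note: HeLa cells stably carrying EGFP split by mutant beta-globin IVS2-654 intron; per-well total GFP intensity by laser scanning cytometry after 2-day treatment; % of control where 0% means no effect.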 In a few lines: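 Readout: per-well total peak green fluorescence (488 nm ex, 500–520 nm em) from objects 5–250 µm, reflecting correct splicing of an EGFP-654 reporter. Compounds were applied for 2 days at 37 °C to overnight-plated HeLa EGFP-654 cells; controls were DMSO and 500 nM IVS2-654 PNA.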

Experiment [7] in a line: Confirmation and Secondary Assay for Modulators of Hemoglobin Beta Chain Splicing at IVS2 705 locus (AID 930).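 Note: HeLa cells stably expressing the EGFP-705 splicing reporter; % of control where 0% means no effect.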 The method in brief: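 HeLa cells stably carrying EGFP interrupted by mutant beta-globin IVS2-705 intron (CMV-driven) were seeded at 500 cells/well, treated next day with compound for 2 days at 37C; corrected splicing restores EGFP, read as total peak GFP intensity per well.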

Experiment [8] addresses Luciferin 4-monooxygenase (Photinus pyralis) (UniProt P08659). The experiment is described as follows: Biochemical firefly luciferase enzyme assay for NPC (AID 624030).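 Note: purified P. pyralis luciferase at 10 nM with luciferin and ATP substrate; 0% = DMSO and -100% = full luciferase inhibition by PTC124 control; nearly all actives have a fitted effect of over 70% in size.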 The method in brief:
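Direct inhibition of firefly luciferase enzyme (10 nM final, 50 mM Tris Acetate) assessed by luminescence within 5 minutes. Percent activity scaled between DMSO and PTC124 positive control, with concentration-effect curves classified by fit quality and response.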

Setting [9] is: measured here: cell count channel max response.
Setting [10] is: measured here: lipid channel max response.

Records with an inconclusive call do not appear. Activity calls are given as the source filed them. Unless noted, calls come from the whole dose curve; as a rule, active = well fitted curve in the direction sought with a large enough effect; inconclusive = small, poorly fitted or top-dose-only effect, or another doubt; inactive = no such curve, though single readings can be large; an effect the other way counts as inactive or inconclusive.

Sequence of Ubiquitin carboxyl-terminal hydrolase 1 (Homo sapiens) (O94782 whole entry, looked up): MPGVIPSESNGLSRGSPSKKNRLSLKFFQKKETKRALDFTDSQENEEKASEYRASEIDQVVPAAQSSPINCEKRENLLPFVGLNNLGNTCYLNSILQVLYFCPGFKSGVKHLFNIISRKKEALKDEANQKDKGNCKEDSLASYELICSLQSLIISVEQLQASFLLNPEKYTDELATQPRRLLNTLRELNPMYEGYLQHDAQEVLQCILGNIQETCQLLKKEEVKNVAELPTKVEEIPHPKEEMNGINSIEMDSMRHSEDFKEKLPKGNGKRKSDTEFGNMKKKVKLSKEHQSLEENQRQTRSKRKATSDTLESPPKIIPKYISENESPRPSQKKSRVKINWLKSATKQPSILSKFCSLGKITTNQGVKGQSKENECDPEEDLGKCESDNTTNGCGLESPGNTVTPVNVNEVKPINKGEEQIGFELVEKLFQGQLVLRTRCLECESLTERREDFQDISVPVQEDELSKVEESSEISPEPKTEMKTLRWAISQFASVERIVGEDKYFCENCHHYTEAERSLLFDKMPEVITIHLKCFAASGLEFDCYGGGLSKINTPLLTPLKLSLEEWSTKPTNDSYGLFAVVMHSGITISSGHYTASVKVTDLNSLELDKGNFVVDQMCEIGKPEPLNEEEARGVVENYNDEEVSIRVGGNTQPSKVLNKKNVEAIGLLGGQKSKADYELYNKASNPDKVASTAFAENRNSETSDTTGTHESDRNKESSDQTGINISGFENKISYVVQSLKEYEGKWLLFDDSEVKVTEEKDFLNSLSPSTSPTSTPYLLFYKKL
Sequence of Luciferin 4-monooxygenase (Photinus pyralis) (P08659 whole entry, looked up): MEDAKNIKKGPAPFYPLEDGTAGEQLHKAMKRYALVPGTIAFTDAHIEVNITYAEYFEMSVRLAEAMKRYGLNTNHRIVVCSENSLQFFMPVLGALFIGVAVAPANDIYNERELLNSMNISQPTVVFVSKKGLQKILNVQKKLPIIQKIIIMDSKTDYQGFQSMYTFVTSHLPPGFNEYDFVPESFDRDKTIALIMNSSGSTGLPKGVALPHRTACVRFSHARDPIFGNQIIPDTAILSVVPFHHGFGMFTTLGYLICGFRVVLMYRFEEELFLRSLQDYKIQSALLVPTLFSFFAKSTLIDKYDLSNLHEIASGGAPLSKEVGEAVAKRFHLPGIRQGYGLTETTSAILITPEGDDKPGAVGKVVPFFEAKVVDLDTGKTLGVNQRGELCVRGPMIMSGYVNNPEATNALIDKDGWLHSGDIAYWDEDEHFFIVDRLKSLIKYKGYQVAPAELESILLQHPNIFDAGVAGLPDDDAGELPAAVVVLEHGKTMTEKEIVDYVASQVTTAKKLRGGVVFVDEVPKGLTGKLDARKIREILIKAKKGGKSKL

For `CC(C)[C@H]1CC[C@@H](C)C[C@H]1O`, the Potency entry in experiment [1] and in experiment [3] was “inactive” in each case. Besides, the activity change, negative = inhibition in experiment [2] is -5.33% (inactive). The max response in experiment [2] (setting [9]) is -11.9%; in experiment [2] (setting [10]) it was -15.2%. Also, the call in experiment [4] was inactive.

On to `O=c1cc(-c2ccc(O)cc2)oc2ccc(O)cc12`, for which, in experiment [1], the Potency is 3.16 µM (active). Moreover, the Potency result in experiment [5], in experiment [6], in experiment [7] and in experiment [3] was “inactive” throughout. Besides, the activity change, negative = inhibition in experiment [2] was 6.92% (inactive). Besides, the max response stood at 7.61% in experiment [2] (setting [9]) and 15.4% in experiment [2] (setting [10]).

For `CNc1ccccc1C(=O)N1CCc2c([nH]c3ccccc23)C1=O`, the Potency in experiment [1] is 1 µM (active). In addition, the Potency entry in experiment [5], in experiment [6], in experiment [7] and in experiment [3] was “inactive” each time. Also, the activity change, negative = inhibition in experiment [2] is 8.02% (inactive). The results for the max response in experiment [2] (setting [9]) and in experiment [2] (setting [10]) were 12.5% and 25.5%, respectively.

For the molecule `Cc1cc(=O)c2c(O)cc(O)c(C)c2o1`, in experiment [1], the Potency was 25.1 µM (active). For the same molecule, the Potency entry in experiment [5], in experiment [6], in experiment [7] and in experiment [3] was “inactive” throughout. The activity change, negative = inhibition in experiment [2] was 14% (inactive). The max response in experiment [2] (setting [9]) is 5.24%; in experiment [2] (setting [10]), 21.1%.

As for `O=c1ccn([C@H]2C[C@H](O)[C@@H](CO)O2)c(=O)[nH]1`, the Potency entry in experiment [1] and in experiment [3] was “inactive” throughout. The activity change, negative = inhibition in experiment [2] was 5.4% (inactive). Moreover, the max response in experiment [2] (setting [9]) was found to be 9.77%; in experiment [2] (setting [10]), 16.3%. For the same molecule, the molecule was called inactive in experiment [4].

With `CC[C@H](C)[C@H](NC(=O)OCC1c2ccccc2-c2ccccc21)C(=O)O`, the Potency in experiment [1] was 31.6 µM (active). In addition, the Potency entry in experiment [5] and in experiment [3] was “inactive” each time. Further, the activity change, negative = inhibition in experiment [2] is -4.14% (inactive). The max response in experiment [2] (setting [9]) was 1.47%; in experiment [2] (setting [10]), -2.84%. Moreover, the molecule was called inactive in experiment [4].

Take `NC(=O)NCCC[C@H](N)C(=O)O`: the Potency result in experiment [1] and in experiment [3] was “inactive” throughout. For the same molecule, the activity change, negative = inhibition in experiment [2] was -0.41% (inactive). Besides, the values for the max response in experiment [2] (setting [9]) and in experiment [2] (setting [10]) were -16.4% and -15.2%, respectively. Besides, the result in experiment [4] was inactive.

On to `Nc1ccn([C@H]2C[C@H](O)[C@@H](CO)O2)c(=O)n1`, for which the Potency entry in experiment [1] and in experiment [3] was “inactive” in each case. For the same molecule, the activity change, negative = inhibition in experiment [2] was 0.617% (inactive). Besides, the values for the max response in experiment [2] (setting [9]) and in experiment [2] (setting [10]) were 3.42% and 2.44%, respectively. Moreover, the result in experiment [4] was inactive.

With `CCOC(=O)CCC(=O)O[C@H]1C(O[C@@H]2C(C)[C@H](O[C@H]3C[C@@](C)(OC)C(O)C(C)O3)C(C)C(=O)OC(CC)[C@@](C)(O)C(O)[C@H](C)C(=O)C(C)C[C@]2(C)O)OC(C)CC1N(C)C` (stereo not given in full), in experiment [1], the Potency was 20 µM (active). The Potency entry in experiment [5], in experiment [6], in experiment [7] and in experiment [3] was “inactive” each time. Further, in experiment [2], the activity change, negative = inhibition was -0.5% (inactive). The max response in experiment [2] (setting [9]) was 3.86%; in experiment [2] (setting [10]), 3.45%.

Turning to `Nc1nc2c(nc(Sc3ccc(Cl)cc3)n2C2OC(CO)C(O)C2O)c(=O)[nH]1` (stereo not given), in experiment [1], the Potency was 15.8 µM (active). The Potency entry in experiment [5], in experiment [6], in experiment [7] and in experiment [3] was “inactive” throughout. In addition, in experiment [2], the activity change, negative = inhibition was 5.03% (inactive). The max response in experiment [2] (setting [9]) worked out at 14.6%; in experiment [2] (setting [10]), 19.6%.

As to `O=c1cc(-c2ccccc2)oc2cccc(O)c12`, the Potency result in experiment [5], in experiment [7] and in experiment [3] was “inactive” in each case. Besides, the activity change, negative = inhibition in experiment [2] was 19.1% (inactive). Besides, the figures for the max response in experiment [2] (setting [9]) and in experiment [2] (setting [10]) were 2.34% and 21.9%, respectively. For the same molecule, the molecule was called inactive in experiment [4].

Consider `CC1(C)SC2C(NC(=O)C(N)c3ccccc3)C(=O)N2C1C(=O)O` (stereo not given), for which the Potency result in experiment [6], in experiment [7], in experiment [3] and in experiment [8] was “inactive” throughout. Moreover, in experiment [2], the activity change, negative = inhibition is 7.23% (inactive). Besides, the figures for the max response in experiment [2] (setting [9]) and in experiment [2] (setting [10]) were 15.7% and 29.5%, respectively.
